Measured values: PubChem BioAssay (EPA / NIEHS)
Activity calls are given as the source filed them. The calls were made as follows: active = hit-call score of the fitted dose curve at least 0.9, where 1 is the maximum; inactive = score below 0.9.

Experiment: CCTE_Padilla_ZF_144hpf_TERATOSCORE: (Legacy) CCTE's 144 Hour Post-fertilization zebrafish Assay Teratoscore, Padilla Lab (AID 2283679);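 as to AC50: zebrafish embryos with chorions exposed by immersion from 6-8 hpf to 5 dpf with daily renewal; teratogenicity score from eye scoring of death hatching and malformations at 144 hpf; higher score means more developmental defects relative to DMSO baseline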
Method in brief: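 Larvae scored by eye at 144 hpf for death, hatching and malformations after a day in clean Hanks'. Before that, daily-renewed exposure at 80 uM (0.4% DMSO, 26C) from roughly 6-8 hpf through 5 dpf, 4 embryos per chemical.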

Row | SMILES | AC50 | outcome
1 | Oc1ccc(Cl)cc1Cl | 56.6 µM (active) | 
2 | NS(=O)(=O)C(F)(F)C(F)(F)C(F)(F)C(F)(F)C(F)(F)C(F)(F)C(F)(F)C(F)(F)F | 0.45 µM (active) | 
3 | Oc1c(Cl)c(Cl)c(Cl)c(Cl)c1Cl | 0.806 µM (active) | 
4 | ClC(Cl)=C(c1ccc(Cl)cc1)c1ccc(Cl)cc1 | 8.32 µM (active) | 
5 | CCCCCCCCCc1ccc(O)cc1 | 61.4 µM (active) | 
6 | C[C@]12CCC(=O)C=C1CC[C@@H]1[C@@H]2CC[C@@]2(C)[C@H]1CC[C@]2(C)O | 24.4 µM (active) | 
7 | CCOP(=S)(OCC)SCSC(C)(C)C | 56.3 µM (active) | 
8 | CCCN(CCC)N=O |  | inactive
